This is an account of results in PubChem BioAssay AID504834 (National Center for Advancing Translational Sciences (NCATS), 2011).

Structures are written as SMILES. Among all 320,000 compounds or so, about 22,000 (6.9%) were called active. A call without a number means that no potency is given here. About 27% were inconclusive and are not listed. Calls come from the whole dose curve; as a rule, active = well fitted inhibition curve with a large enough effect; inconclusive = small, poorly fitted or top-dose-only effect, or another doubt; inactive = no such curve, though single readings can be large or run the other way. The full list was thinned out, with actives kept by preference.
Potency is the fitted concentration of half-maximal effect.

The assay is described as follows: Primary qHTS for delayed death inhibitors of the malarial parasite plastid, 96 hour incubation. To be noted: P. falciparum luciferase reporter growth; series mostly up to 28.7 µM. The source says:
The goal of this screen is to discover new antimalarial compounds that act by inhibiting the development of the apicoplast in the malarial parasite Plasmodium falciparum. The biochemical processes that make this organelle essential for erythrocytic stage parasites are not well understood. However, antibiotics such as azithromycin and tetracycline, which target the apicoplast translational machinery, have a potent antimalarial effect.
We have developed a cell-based assay that measures parasite growth based on the expression of an integrated copy of a firefly luciferase reporter. To detect small molecules that cause this "delayed death" phenotype, erythrocytes infected with the luciferase-expressing parasites were incubated with compounds for either one or two generations, corresponding to 48 and 96 hours, respectively. Compounds that inhibit parasite growth in the second generation, but not the first, should be enriched in antimalarials that target the apicoplast. Growth inhibition is detected by a decrease in luciferase activity.
Assay Provider: David Fidock and Eric Ekland, Columbia University
Keywords: NIH Roadmap, MLPCN, MLI, MLSMR, qHTS, NCGC, qHTS, malaria, luciferase, viability
Four microliters of infected erythrocytes (2% hematocrit, 0.05% parasitemia final concentration) in culture medium were dispensed and the plates incubated for 96 hours at 37 C in 5% CO2. Two microliters of luciferase detection reagent was added and luminescence was detected by a ViewLux (PerkinElmer) reader.
As to `O=C(/C=C/c1ccco1)NC(=S)N1CCCCC1`, the Potency entry is “inactive”.
As for `COc1ccc(S(=O)(=O)NC(C)C(=O)N2CCCCCC2)cc1` (configuration not stated), the entry is “inactive”.
Take `O=C1c2ccccc2NC(c2ccccc2O)N1NS(=O)(=O)c1ccccc1` (configuration not stated): the Potency result is “inactive”.
For `CCOC(=O)N1CCC(NC(=O)CCc2ccccc2)CC1` the value was “inactive”.
As for `COc1ccc(CC(NC(C)=O)C(=O)NC2CCN(C(=O)c3ccc(Cl)cc3)CC2)cc1` (configuration not stated), the entry is “inactive”; as for `COc1ccc(C(=O)NNc2cc(C)nc(NNC(=O)c3ccc(OC)cc3)n2)cc1`, “inactive”; as for `CCOC(=O)N1CCN(C(=O)Cc2ccc(-n3c(=S)[nH]c4ccccc4c3=O)cc2)CC1`, 13.1 µM (active).
With `CCN(CC)C(=O)c1nc[nH]c1C(=O)N(C)Cc1ccccc1`, the Potency entry was “inactive”.
As for `COc1ccccc1-n1c(-c2cc(-c3ccco3)[nH]n2)n[nH]c1=S`, the entry is “inactive”.
For `CN1CCN(c2ccc(S(=O)(=O)N3CCOCC3)cc2NC(=O)CCc2ccccc2)CC1`, the Potency entry was “inactive”.
With `Cc1sc2ncn(CC(=O)NCCCC(=O)N(C)Cc3ccccc3)c(=O)c2c1C`, the Potency entry is “inactive”.
As for `CN(C(=O)COC(=O)c1cc(-c2ccco2)nc2ccccc12)C1CCS(=O)(=O)C1` (configuration not stated), the entry is “inactive”.
As for `O=C(NC1CCCC1)C(=O)c1c[nH]c2ccccc12`, the entry is “inactive”.
As for `COc1ccc(N2CC(NS(=O)(=O)c3ccc4ccccc4c3)CC2=O)cc1` (configuration not stated), the entry is “inactive”; as for `Fc1ccc2c(c1)C(c1cccnc1)=NNC(c1cccs1)=N2`, 7.38 µM (active).
For the compound `COc1cccc(C(=O)N2CCC(n3nccc3NC(=O)C3CCOC3)CC2)c1` (configuration not stated), the Potency entry was “inactive”.
Take `Cc1cccc(C(=O)OC(C)C(=O)NC2CCCc3ccccc32)c1O` (configuration not stated): the Potency result was “inactive”.
Consider `O=C1NS(=O)(=O)c2ccccc21`, for which the Potency entry was “inactive”.
For `Cc1cc(SCc2c(F)cccc2Cl)nc(=O)[nH]1` the value was 11.7 µM (active); for `CC(=O)Nc1ccc(S(=O)(=O)N(C)c2nc3ccccc3nc2Cl)cc1`, “inactive”.
For `O=[N+]([O-])c1ccccc1N/N=C1\CCc2ccccc21` the value was “inactive”; for `CCOC(=O)c1ccccc1NS(=O)(=O)c1ccc(OC)cc1`, “inactive”; for `CCOC(=O)c1c(NC(=O)NC(C)(C)C)sc2c1CCN(C)C2`, 4.15 µM (active).
As for `Cc1noc(C)c1C(=O)OCC(=O)/C=C1\N(C)c2ccccc2C1(C)C`, the entry is “inactive”.
On to `CCOc1ccc(NC(=O)C/C(C)=N/NC(=O)Cc2cccs2)cc1`, for which the Potency result is “inactive”.
As for `CCOc1cc(/C=N/NC(=O)c2ccc(CSc3nncn3C)cc2)ccc1OCC(=O)N1CCOCC1`, the Potency was 11.7 µM (active).
As for `Cc1ccc(N=C2SCCCN2C(=O)c2cccc(N3C(=O)CCC3=O)c2)cc1Cl`, the entry is “inactive”.
For `O=C(Nc1ccccc1)/C(=C\c1ccco1)NC(=O)c1ccco1` the value was “inactive”.
As for `COc1ccc(CCNC(=O)Cn2c(=O)n(CC3CCCO3)c(=O)c3ccccc32)cc1OC` (configuration not stated), the entry is “inactive”.
Consider `CCc1nnc(NC(=O)CSc2nc3c(c(=O)n2-c2ccccc2OC)SCC3)s1`, for which the Potency was 8.28 µM (active).
For `O=C(NNC(=O)c1ccco1)Nc1ccccc1` the value was “inactive”.
For `COc1ccc(N2CCN(C(=O)c3cccs3)CC2)cc1` the value was 13.1 µM (active).
For `Cc1cnc(CN(C)C(=O)CC2C(=O)NCCN2Cc2cccc(F)c2F)[nH]1` (configuration not stated) the value was “inactive”.
For the compound `COc1ccc(CNC(=O)CN(C(=O)c2csnn2)c2cnc3ccccc3c2)cc1`, the Potency result was “inactive”.
As to `CCn1c(SCC(=O)Nc2ccc3c(c2)OCCO3)nnc1C(C)C`, the Potency entry is “inactive”.
For `Cc1c(CNCCc2ccccc2)c(C(=O)O)c(C)n1-c1ccccc1` the value was “inactive”; for `CC1(c2ccc3ccccc3c2)NC(=O)N(CC(N)=O)C1=O` (configuration not stated), “inactive”.
As for `COc1ccc(C(C#N)(CC(=O)O)c2cnccn2)cc1OC` (configuration not stated), the entry is “inactive”; as for `O=C(NCC1CCCO1)c1ccc(S(=O)(=O)Nc2ccc(F)cc2)cc1` (configuration not stated), “inactive”; as for `CC1(C)O[C@@H]2[C@H](O1)[C@@H](COS(=O)(=O)O)O[C@H]2n1ccc(=O)[nH]c1=O`, “inactive”.
For `O=C(C1CCC1)N1CCN(S(=O)(=O)c2ccc([N+](=O)[O-])cc2)CC1` the value was 10.4 µM (active); for `Fc1ccc(OCc2nn3c(Cn4nnc5ccccc54)nnc3s2)cc1`, “inactive”; for `COc1cc(C2C(C#N)=C(C)NC3=C2C(=O)CC(C)(C)C3)ccc1O` (configuration not stated), “inactive”.
On to `CC(=O)NN1C(=O)c2ccccc2NC1c1ccccc1` (configuration not stated), for which the Potency result was “inactive”.
`O=C(C1CC(=O)N(c2ccc(F)cc2)C1)N1CCN(c2ccccc2)CC1` (configuration not stated): the Potency result was “inactive”.
Consider `O=C(NCc1ccco1)/C(=C/c1cccc([N+](=O)[O-])c1)NC(=O)c1ccco1`, for which the Potency result was “inactive”.
For `O=C(NCCS(=O)(=O)NCc1ccc(F)cc1)c1ccccc1` the value was “inactive”; for `NC(=O)N/N=C\c1cccs1`, “inactive”.
For `CCC1CCCCN1C(=O)CSc1nc(C)cc(C)n1` (configuration not stated) the value was “inactive”; for `COc1ccccc1C(=O)Nc1ccnn1C1CCN(C(=O)C(C)(C)C)CC1`, “inactive”.
As for `CC1CN(C(=O)CCC(=O)NCCCN2CCC(Cc3ccccc3)CC2)c2cc(Cl)ccc2O1` (configuration not stated), the entry is “inactive”; as for `CC(=O)Oc1ccc(N(C(C)=O)S(=O)(=O)c2ccc3ccccc3c2)cc1Br`, “inactive”.
